Screening results (PubChem BioAssay)
The list is not random: actives were taken first. Their share in the collection is about 0.9%.
RGS12 GoLoco inh: inhibitors of human Gai1-RGS12 GoLoco interaction (red fluorophore); Gai1:RGS12 GoLoco peptide FP, rhodamine, 10 min; Potency, µM (titrated, usually from 61.6 µM), usual class: inhibitors; 230,000 tested, 0.44% active; AID 880; active means well fitted inhibition curve with a large enough effect, not every such curve was filed as active; inactive means no such curve, though single readings can be large or run the other way; further: nearly all actives have a fitted effect of over 30% in size
TR SRC2 fluor cs: Texas Red fluorescence interference in TRb-SRC2 counter-screen; TRb/SRC2 Texas Red total fluorescence interference; Potency, µM (doses to about 106 µM); AID 1479; 280,000 tested, 0.29% active; active means well fitted curve in either direction with a large enough effect; inconclusive means small, poorly fitted or top-dose-only effect
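Flags fluorescent or light-absorbing compounds by total fluorescence, S + 2P, at 555 nm excitation and 632 nm emission. Mixture: 20 nM Texas Red SRC2 peptide, 0.6 uM human TRb LBD, 1 uM T3, 5% DMSO; compound exposure 5 h at ambient temperature.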
TRb SRC2 PPI: TRbeta-SRC2 interaction inhibition; TRbeta-SRC2 peptide binding, fluorescence polarization; receptor liganded with 1 µM T3; Potency, µM (series often up to 106 µM), most hits filed as inhibitors; 280,000 tested, 0.065% active; further: nearly all actives have a fitted effect of over 50% in size
Target sequence (P10828 whole entry, looked up): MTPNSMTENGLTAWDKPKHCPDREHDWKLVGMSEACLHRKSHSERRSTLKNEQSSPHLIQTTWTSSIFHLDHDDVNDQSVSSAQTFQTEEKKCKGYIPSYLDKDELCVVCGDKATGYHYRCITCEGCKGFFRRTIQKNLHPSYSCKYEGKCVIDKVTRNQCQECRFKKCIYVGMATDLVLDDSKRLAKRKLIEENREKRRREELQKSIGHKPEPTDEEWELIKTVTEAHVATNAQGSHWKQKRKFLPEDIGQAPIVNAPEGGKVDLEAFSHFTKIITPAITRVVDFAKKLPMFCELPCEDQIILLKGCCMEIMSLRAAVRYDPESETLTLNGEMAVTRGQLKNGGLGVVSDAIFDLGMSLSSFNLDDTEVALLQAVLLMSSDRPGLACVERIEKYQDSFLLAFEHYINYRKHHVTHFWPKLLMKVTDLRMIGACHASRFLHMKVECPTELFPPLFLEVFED
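TRb LBD 0.6 uM + Texas Red SRC2 peptide 20 nM, 1 uM T3, Tris buffer w/ 5% DMSO; compound pinned, 5 h RT; FP read ex 555/em 632; normalized to unbound and bound controls.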
APE1 inh: inhibitors of human APE1 endonuclease | recombinant APE1, TAMRA/BHQ-2 abasic DNA cleavage fluorescence | Potency, µM (top dose mostly 65.8 µM), most hits filed as inhibitors | 350,000 tested, 0.35% active; further: nearly all actives have a fitted effect of over 55% in size
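Step 1: APE1 (0.75 nM) with compound, 15 min RT. Step 2: add 50 nM fluorophore/quencher THF duplex. Step 3: three fluorescence reads 60 s apart (525/598 nm); read 3 minus read 1 = reaction progress.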
RECQ1 inh-1: RECQ1 (human) helicase inhibition; P46063; RECQ1 DNA unwinding, red fluorescence kinetic read; Potency, µM (top dose mostly 57.3 µM), hits mostly inhibitors; 240,000 tested, 0.54% active; further: nearly all actives have a fitted effect of over 30% in size
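RECQ1T1 50 nM; forked duplex (20 bp + 30-nt ss tails) 200 nM, ATP 2 mM final; pH 8.0, 2 mM MgCl2, 2.5 ug/ml poly(dI-dC); 15 min compound preincubation; discontinuous kinetic read over 2 h at RT.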
BLM inh: inhibitors of human Bloom syndrome helicase BLM | recombinant BLM DNA unwinding, fluorescence dequenching | Potency, µM (highest dose often 56.1 µM), most hits filed as inhibitors | 350,000 tested, 0.2% active | AID 2528; further: nearly all actives have a fitted effect of over 35% in size
RECQ1 inh conf: confirmation of human RECQ1 helicase inhibitors | 610 tested, 28% active | Potency, µM (titrated, usually from 229 µM), actives largely listed as inhibitors | AID 2708 | shares compounds with RECQ1 inh-1 | RECQ1 helicase DNA unwinding, fluorescence; further: nearly all actives have a fitted effect of over 45% in size
ADP FP counter: displaces ADP in a fluorescence polarization counter-screen for RECQ1 hits | ADP fluorescence polarization displacement counterscreen | 530 tested, 27% active | Potency, µM (titrated, usually from 228 µM), usual class: inhibitors | AID 2711 | shares compounds with RECQ1 inh-1; further: nearly all actives have a fitted effect of over 45% in size
RECQ1 inh-2: RECQ1 helicase inhibition confirmed, round 2 | shares compounds with RECQ1 inh-1 | recombinant RECQ1 DNA unwinding, red fluorescence | Potency, µM (doses to about 119 µM), actives largely listed as inhibitors | 1,100 tested, 15% active | AID 504841; further: nearly all actives have a fitted effect of over 50% in size
Hits are given with their value; n = inactive; u = inconclusive; x = no result shown; [ ] = another dose, or the depositor's remark. Unless noted, the call rests on the fitted dose curve; in most records, active means well fitted curve in the direction sought with a large enough effect; inconclusive means small, poorly fitted or top-dose-only effect, or another doubt; inactive means no such curve, though single readings can be large; an effect the other way counts as inactive or inconclusive.

SMILES | RGS12 GoLoco inh | TR SRC2 fluor cs | TRb SRC2 PPI | APE1 inh | RECQ1 inh-1 | BLM inh | RECQ1 inh-2 | others
CCCCN(C(=O)c1cccc(-n2cccc2)c1)c1c(N)n(CCCC)c(=O)[nH]c1=O | x | x | x | n | x | x | x
CCc1ccc2[nH]c(=O)c(CN(Cc3ccccc3OC)Cc3nnnn3Cc3ccco3)cc2c1 | n | n | n | u | u | n | n
CC(C)(C)NC[C@H](O)COc1ccccc1C1CCCC1 | x | x | x | n | x | x | x
CCN(CC)CCOc1c(Br)ccc2c1sc1nc3n(c(=O)c12)CCC3 | n | n | n | n | u | n | n
Cc1cccc(N2CCN(C(=O)c3ccccc3NC(=O)C3CC=CCC3C(=O)O)CC2)c1 (stereo unspecified) | n | n | n | n | n | n | x | RECQ1 inh conf=n;ADP FP counter=n
CCOC(=O)c1cc2c(=O)n3cccc(C)c3nc2n(Cc2ccco2)c1=NC(=O)c1ccccc1 | n | n | n | n | n | n | x
CC(=O)NN1C(=O)/C(=C\c2ccc(Br)o2)SC1=S | n | n | n | u | n | n | x
Nc1nc2c(ncn2[C@@H]2C=C[C@@H](CO)C2)c(=O)[nH]1 | n[14.2 µM] | x | x | x | x | x | x
CCOc1ccc(CNC(=O)c2ccc3c(c2)sc2nc(-c4ccccc4)cn23)cc1 | x | n | n | x | x | n | x
CCn1c(=O)c(C(=O)NNS(=O)(=O)c2ccc(Br)cc2)c(O)c2ccccc21 | n | n | n | n | u | n | u
COC(=O)c1c(NC(=O)/C=C/C(=O)O)sc(C)c1-c1ccc(C(C)C)cc1 | n | n | u | n | u | n | n
Cc1coc2cc3oc(=O)c(CC(=O)NCCc4ccccc4)c(C)c3cc12 | x | n | n | x | x | n | x
CCCN1C(=O)/C(=C/c2ccco2)SC1=Nc1ccc(OC)cc1 | n | u | n | u | 25µM | n | n
CS/C(=N\S(=O)(=O)c1cccs1)NC(=O)CSc1nc2ccccc2s1 | n | n | n | n | u | n | u
COc1ccc(C)cc1NC(=O)COC(=O)Cc1ccc(-c2ccccc2)cc1 | x | n | n | n | u | n | n
CCC[C@@H]1C[C@@H](C(=O)N[C@@H]([C@H]2O[C@H](SC)[C@H](OP(=O)(O)O)[C@@H](O)[C@H]2O)[C@H](C)Cl)N(C)C1 | x | x | x | n | x | x | x
Cc1ccc(Cn2ccnc2SCC(=O)Nc2nc3ccccc3s2)cc1 | x | u | n | x | x | n | x
CC(C)NCC(O)c1ccc(O)c(O)c1 (stereo unspecified) | n | n | n | n | n | n | x
C/C(=N\NC(=O)CSCc1ccc([N+](=O)[O-])cc1)c1cccc(Br)c1 | n | n | n | n | 1µM | n | x | RECQ1 inh conf=n
CCOC(=O)c1ccc(N2C(=O)c3n[nH]c(-c4ccco4)c3C2c2ccc([N+](=O)[O-])cc2)cc1 (stereo unspecified) | n | n | n | n | u | n | n
Cc1ccc(-c2csc(NC(=O)/C=C/c3ccco3)c2C(=O)O)cc1 | n | n | n | u | 22.4µM | u | n | RECQ1 inh conf=u;ADP FP counter=n
CCn1c(SCC(=O)Nc2nc(-c3ccccc3)cs2)nnc1-c1ccccc1 | n | n | n | n | n | n | x | RECQ1 inh conf=u;ADP FP counter=n
CC(C)(C)n1ncc2c(=O)n(Cc3ccccc3-c3ccccc3)cnc21 | x | x | x | n | x | x | x
Cc1cn(C)c(CC(=O)N2CCN(c3cccc(Cl)c3)CC2)c1C(=O)O | x | n | n | x | x | n | x
CCN(CCCCN1C(=O)c2ccccc2C1=O)c1ccc2c(c1)C(=O)N(C)C2=O | n | n | n | u | 28.2µM | n | u
